Source: PubChem BioAssay
D2 PAM-1 – human D2 receptor positive allosteric modulation; P14416; 0.23% of 360,000 active; potentiation, % (test concentration not listed); DiscoveRx D2 beta-arrestin cells, luminescence, 90 min; 100% = 57 uM dopamine signal; AID 624464; in the data active = potentiation above about 50%; inconclusive = mostly about 30% to 49%
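PathHunter D2 cells, attached overnight at 37 deg C, received compound in DMSO plus dopamine at EC20 (50 nM final) for 90 min at 37 deg C. Beta-arrestin recruitment was read as luminescence after 1 h with detection reagent at ambient temperature.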
D2 ag-1 – activates the human D2 dopamine receptor; HEK293 T-REx D2 cells, calcium flux agonist mode; activation, % at 2 µM; 0.53% of 340,000 active; AID 485358;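 active = activation over 3 SD above normal in the single-dose calcium agonist read, cut at about 30% in these data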; note: 0% is about no effect
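Agonism scored from kinetic calcium signal (1 read/sec, 180 s) following compound pin transfer, after a 10 s baseline. Cells: HEK293 Trex line expressing inducible D2 receptor coupled to calcium, dye-loaded after overnight culture at 30 C.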
D2 antag – antagonizes the human D2 dopamine receptor; P14416; HEK293 TREx D2 cells, calcium flux, dopamine EC80; inhibition, % at 10 µM; 2% of 340,000 active; in the data active = inhibition above about 30%; inactive = below that, where a call was filed; note: 0% is about no effect
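Calcium flux kinetic readout in an inducible HEK293 TREx D2 line plated overnight at 30 C. After 180 s compound exposure, an EC80 dopamine challenge follows with another 180 s kinetic read to detect antagonism.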
D2 ag-2 – activates the human D2 dopamine receptor. DiscoveRx PathHunter D2 beta-arrestin, luminescence, 90 min; 100% = 57 uM dopamine signal. activation, % (test concentration not listed). 0.084% of 360,000 active. AID 624465; in the data active = activation above about 40%; inconclusive = between about 15% and that limit
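Agonist mode: compounds alone added to overnight-plated D2 PathHunter cells for 90 min at 37 C, with 57 uM final dopamine (EC100) defining full response. Beta-arrestin recruitment detected by chemiluminescent reagent, read after 1 h at ambient temperature.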
D2 PAM-2 – D2 dopamine receptor (human) potentiation; AID 485347; P14416; HEK293 T-REx D2, calcium flux, EC20 dopamine potentiation; potentiation, % at 10 µM; 0.34% of 340,000 active;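 active = potentiation over 3 SD above the plate norm, cut at about 30% in these data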; note: 0% is about no effect
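Potentiation of an EC20 dopamine calcium response measured kinetically over 180 s, after a preceding 180 s compound-only read flagging agonists. Cells: inducible Hek293 Trex D2 line, 4000/well, cultured overnight at 30 C before dye loading.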
D3 arrestin ag – activates human D3 dopamine receptor beta-arrestin recruitment | 4% of 2,300 active | Potency, µM (series often up to 76.9 µM), inactives show at the highest dose activation, most hits filed as activators | shares compounds with D2 ag-1 | DiscoveRx D3 beta-arrestin cells, luminescence, 90 min;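 note: potency is the fitted concentration of half-maximal effect; 100% = dopamine control response; nearly all actives have a fitted effect of over 70% in size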
Target sequence (P35462 whole entry, looked up): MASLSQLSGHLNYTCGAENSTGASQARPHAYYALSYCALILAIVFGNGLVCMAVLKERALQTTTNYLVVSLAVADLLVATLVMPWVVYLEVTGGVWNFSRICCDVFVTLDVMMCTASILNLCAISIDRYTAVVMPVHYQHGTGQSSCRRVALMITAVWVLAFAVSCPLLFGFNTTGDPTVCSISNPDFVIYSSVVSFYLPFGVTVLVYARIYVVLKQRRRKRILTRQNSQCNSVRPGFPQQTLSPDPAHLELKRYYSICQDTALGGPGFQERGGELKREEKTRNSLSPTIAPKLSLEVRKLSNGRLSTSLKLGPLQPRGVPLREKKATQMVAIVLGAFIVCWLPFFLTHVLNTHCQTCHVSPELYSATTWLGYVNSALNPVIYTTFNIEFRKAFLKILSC
D2 ag-3 – counter-screen for D3 agonists: human D2 dopamine receptor agonism | shares compounds with D2 ag-1 | Potency, µM (doses to about 76.9 µM), without a hit: at the highest dose activation, hits mostly activators | DiscoveRx PathHunter D2 beta-arrestin, luminescence, 90 min; response scale: percent relative to full dopamine signal | 5.9% of 2,300 active | AID 720507; note: potency is the fitted concentration of half-maximal effect; % of control where 0% means no effect; nearly all actives have a fitted effect of over 70% in size
Numbers without * were called inactive. Only some compounds are listed: those with a hit (about 2.4% of all), similar ones and a draw of the others. Unless noted, calls come from the whole dose curve; as a rule, active = well fitted activation curve with a large enough effect; inconclusive = small, poorly fitted or top-dose-only effect; inactive = flat fitted curve, though single readings scatter.

COC(=O)c1ccc(N/C=C/C(=O)c2ccccc2)cc1 was read as D2 PAM-1 1, D2 ag-1 0, D2 antag 18, D2 ag-2 -2, D2 PAM-2 12, D3 arrestin ag -5% and D2 ag-3 -4%.
Screening CCCn1c(N)c(C(c2ccc(C(=O)OC)cc2)N2CCN(c3ccccc3)CC2)c(=O)[nH]c1=O (stereo unspecified) returned D2 PAM-1 -5, D2 ag-1 48*, D2 antag 16, D2 ag-2 -1, D2 PAM-2 -8, D3 arrestin ag 5% and D2 ag-3 11%.
Cc1cc2n(n1)SC(Nc1cccc3ccccc13)N2 (stereo unspecified) was read as D2 PAM-1 11, D2 ag-1 1, D2 antag -2, D2 ag-2 -1 and D2 PAM-2 0.
For N#CCCN(C(=O)COC(=O)COc1ccccc1Cc1ccccc1)c1ccccc1 the results were D2 PAM-1 1, D2 ag-1 1, D2 antag 7, D2 ag-2 -2, D2 PAM-2 -8, D3 arrestin ag -6% and D2 ag-3 0%.
For Nc1ccn(CC(=O)NCCNc2ccc([N+](=O)[O-])cn2)c(=O)n1 the results were D2 PAM-1 -6, D2 ag-1 0, D2 antag -1, D2 ag-2 -4, D2 PAM-2 -11, D3 arrestin ag -7% and D2 ag-3 -5%.
Screening COc1ccc(CNC(=O)CCC(=O)N2CCN(C(C)=O)CC2)cc1 returned D2 PAM-1 -4, D2 ag-1 1, D2 antag 8, D2 ag-2 6 and D2 PAM-2 -2.
For CCN1C(=S)SC(=O)C1=C1C=C(C)N(Cc2ccco2)C(C)=C1 the results were D2 PAM-1 -15, D2 ag-2 -5 and D2 PAM-2 8.
`COc1ccc(Br)cc1CN1CCN(C(=O)c2ccco2)CC1` gave D2 PAM-1 -15, D2 ag-2 0, D3 arrestin ag -8% and D2 ag-3 -1%.
`Cc1ccccc1C(=O)NNC(=O)c1cc(S(=O)(=O)N2CCOCC2)ccc1C` gave D2 PAM-1 -4, D2 ag-1 1, D2 antag 17, D2 ag-2 -2, D2 PAM-2 -2, D3 arrestin ag -5% and D2 ag-3 -2%.
For Cc1n[nH]c(C)c1Sc1ccccc1N the results were D2 PAM-1 0, D2 ag-1 0, D2 antag -7, D2 ag-2 3 and D2 PAM-2 -8.
Screening CCN(Cc1ccccc1)C(=O)COC(=O)c1c(C)nsc1NC returned D2 PAM-1 0, D2 ag-1 0, D2 antag -11, D2 ag-2 15 and D2 PAM-2 17.
CCC(=O)N1c2ccc(S(=O)(=O)N3CCN(CC)CC3)cc2CC1C (stereo unspecified) was read as D2 PAM-1 -9, D2 ag-1 48*, D2 antag 39*, D2 ag-2 7, D2 PAM-2 -16, D3 arrestin ag -7% and D2 ag-3 28%.
CCN(C#N)c1nc(NC(C)C)nc(NC(C)(C)C)n1 was read as D2 PAM-1 -3, D2 ag-1 40*, D2 antag -6, D2 ag-2 -4, D2 PAM-2 -15, D3 arrestin ag -10% and D2 ag-3 -2%.
CC(=O)NCCc1nc2ccccc2n1Cc1cccc(C)c1 was read as D2 PAM-1 1, D2 ag-1 0, D2 antag 19, D2 ag-2 2 and D2 PAM-2 2.
Screening O=C(CSC1=NS(=O)(=O)c2ccccc2N1)NCCc1ccccc1 returned D2 PAM-1 -7, D2 ag-1 28, D2 antag 11, D2 ag-2 2, D2 PAM-2 1, D3 arrestin ag 6% and D2 ag-3 0%.
`CCc1ccccc1N(C)C(=O)c1nn(-c2ccc(OC)cc2)c(=O)c2c1c1ccccc1n2C` gave D2 ag-1 1 and D2 PAM-2 5.
Cc1ccc(CN2CCN(C(=O)c3ccco3)CC2)cc1 was read as D2 PAM-1 56*, D2 ag-1 66*, D2 antag 82*, D2 ag-2 70*, D2 PAM-2 1, D3 arrestin ag inconclusive and D2 ag-3 4.5µM*.
Screening COc1ccc(Cn2nnnc2CN2CCc3ccccc3C2)cc1 returned D2 PAM-1 11, D2 ag-1 57*, D2 antag 34*, D2 ag-2 inconclusive, D2 PAM-2 -11, D3 arrestin ag 6% and D2 ag-3 inconclusive.
c1ccc2sc(SCSc3nc4ccccc4s3)nc2c1 was read as D2 PAM-1 0, D2 ag-1 32*, D2 antag 12, D2 ag-2 -4, D2 PAM-2 -25, D3 arrestin ag -7% and D2 ag-3 inconclusive.
COc1ccc(N2CCN(CCC(N)=O)CC2)cc1 was read as D2 PAM-1 -7, D2 ag-1 0, D2 antag -8, D2 ag-2 4 and D2 PAM-2 -8.
For O=C(c1cc2ccccc2o1)N1CC=C(c2ccccc2)CC1 the results were D2 PAM-1 -12, D2 ag-1 58*, D2 antag 46*, D2 ag-2 -20, D2 PAM-2 -16, D3 arrestin ag 12% and D2 ag-3 7%.
`CC1(C)S[C@@H]2[C@H](NC(=O)[C@H](N)c3ccccc3)C(=O)N2[C@H]1C(=O)O` gave D2 PAM-1 1, D2 ag-1 1, D2 antag -20, D2 ag-2 -6 and D2 PAM-2 3.
Screening COc1ccc(CCNC(=O)CCn2c(=O)c3ccccc3n(CC(=O)Nc3cccc(C)c3)c2=O)cc1OC returned D2 ag-1 -1 and D2 PAM-2 1.
Screening Cc1ccc(C(=O)N2CCN(Cc3ccccc3)CC2)o1 returned D2 PAM-1 -45, D2 ag-1 50*, D2 antag -14, D2 ag-2 10, D2 PAM-2 -18, D3 arrestin ag 0% and D2 ag-3 3%.
O=C1c2ccncc2C(=O)N1c1cccc(Cl)c1 was read as D2 PAM-1 -7, D2 ag-1 0, D2 antag 5, D2 ag-2 -1 and D2 PAM-2 -3.
`CCOc1sc2nc(C)n(CC(=O)Nc3cccc(C)c3)c(=O)c2c1C` gave D2 ag-1 -1 and D2 PAM-2 29.
CCCCn1c(N)c(N(CC)C(=O)c2cccc(OCc3ccccc3)c2)c(=O)[nH]c1=O was read as D2 PAM-1 5, D2 ag-1 0, D2 antag 8, D2 ag-2 8, D2 PAM-2 -12, D3 arrestin ag 20% and D2 ag-3 -3%.
